Only some compounds are listed: those with a hit (about 2.2% of all), similar ones and a draw of the others.
Abeta rescue: A-beta toxicity reversal in yeast; actives 0.063% (n = 410,000); yeast expressing A-beta42, growth rescue, OD600, 48 h; response scale: 0% DMSO, 100% iron-clioquinol control; AID 1347071; Potency, µM (top dose mostly 46.1 µM), most hits filed as activators; also: nearly all actives have a fitted effect of over 55% in size
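Yeast growth medium received pinned compounds, then yeast cells expressing toxic A-beta were added; plates incubated at 30 C for 48 hr. Growth read as absorbance at 600 nm, normalized to DMSO and equimolar FeCl3 plus clioquinol controls.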
Mito fusion yeast: mitochondrial division inhibition or fusion activation; actives 0.23% (n = 320,000); S. cerevisiae fusion-defective mutant growth rescue, CellTiterGlo 48 h; AID 485298; Potency, µM (doses to about 46.1 µM), for inactives: at the highest dose growth rescue (activation), usual class: activators; also: % of control where 0% means no effect; nearly all actives have a fitted effect of over 45% in size
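S. cerevisiae fusion-defective temperature-sensitive mutants (e.g. fzo1-1, mgm1-5) grown 48 h at 37C in YPEG (ethanol/glycerol non-fermentable) medium with 23 nl compound per well; growth rescue read as CellTiterGlo luminescence.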
FUS yeast rescue: suppressors of FUS proteinopathy in yeast | S. cerevisiae FUS-expressing, growth rescue, OD600, 24 h | Potency, µM (titrated, usually from 76.6 µM), most hits filed as activators | actives 0.24% (n = 390,000);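 also: plate controls were DMSO vehicle for no effect and reference control for full effect; nearly all actives have a fitted effect of over 55% in size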
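Read-out: OD at 600 nm after 24hr at 30C, reporting rescue of FUS-induced yeast toxicity. Cells at OD 0.005 in galactose (2%) minimal medium; compounds tested in a dilution series; CP55940 titration from 92uM final as control.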
aSyn yeast inh: inhibitors of alpha-synuclein toxicity in yeast; Yeast expressing alpha-synuclein, growth rescue, BacTiter-Glo, 24 h; Potency, µM (top dose mostly 46.1 µM), without a hit: at the highest dose growth rescue (activation), hits mostly activators; actives 0.14% (n = 370,000); AID 652106; also: % of control where 0% means no effect; nearly all actives have a fitted effect of over 65% in size
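Galactose-induced alpha-syn yeast (OD600=0.02, raffinose-pregrown) + pinned cpd, 24 hr, 30 deg C; growth by BacTiter-Glo luminescence. Growth restoration scores as activation.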
TDP-43 yeast inh: rescues yeast growth from TDP-43 toxicity | TDP-43 expressing yeast growth rescue, BacTiter-Glo, 24 h | Potency, µM (highest dose often 46.1 µM), for the others: at the highest dose growth rescue (activation), actives largely listed as activators | actives 1.8% (n = 410,000) | AID 652104; also: % of control where 0% means no effect; nearly all actives have a fitted effect of over 50% in size
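Yeast cells expressing TDP-43 under galactose induction are exposed to compounds for 24 hr at 30 deg C. BacTiter-Glo luminescence measures growth, so protective compounds score as activators.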
Starred values were filed as active, the others as inactive; i = inactive; ? = inconclusive; . = no result shown. Calls follow the shape of the dose curve; as a rule, active = well fitted curve in the direction sought with a large enough effect; inconclusive = small, poorly fitted or top-dose-only effect, or another doubt; inactive = no such curve, though single readings can be large; an effect the other way counts as inactive or inconclusive. Potency is read from the fitted curve at half-maximal effect.

SMILES	Abeta rescue	Mito fusion yeast	FUS yeast rescue	aSyn yeast inh	TDP-43 yeast inh
COc1cc2[nH]c(=O)n(Cc3ccc(C(=O)N4CCN(c5cccc(C)c5C)CC4)cc3)c(=O)c2cc1OC	i	.	i	.	-22%
O=C1NC(=O)/C(=C/c2ccc(-c3ccc(F)cc3O)o2)S1	.	4.6µM*	.	9%	.
O=C(COC(=O)CCc1c[nH]c2ccccc12)NCCc1ccccc1	i	6%	.	12%	-11%
COc1ccccc1CNC(=O)COCc1cc(-c2cccs2)on1	i	.	i	.	?
CCc1cccc(NC(=O)Cn2nc(-c3cc(C)ccc3C)ccc2=O)c1	?	.	?	.	28µM*
CCC1CN(C(=O)Nc2cccc(OC)c2)c2ccccc2O1 (configuration not stated)	i	.	i	.	30%
CCCOc1ccc(F)cc1-c1cc(C(=O)NCc2ccco2)[nH]n1	i	.	i	?	14µM*
C/C(=N\O)c1ccc2c3ccccc3n(C)c2c1	i	-3%	i	-1%	9%
CC1CCCN(C(=O)CSc2c3c(nc4cc(Cl)ccc24)CCCC3)C1 (configuration not stated)	i	.	i	.	18µM*
O=C(O/N=C1\CCCc2ccccc21)c1cccs1	i	8%	i	-13%	8.9µM*
COC(=O)C[C@H]1C=C[C@H](NC(=O)Cc2ccccc2)[C@@H](CO)O1	i	.	i	3.5µM*	21%
C=CCn1c(C)cc(C(=O)CSc2nnc(NCc3ccccc3)s2)c1C	?	-2%	i	2%	11µM*
Cc1cccc2sc(N3CCN(C(=O)CS(=O)(=O)c4ccc(F)cc4)CC3)nc12	i	.	i	.	13µM*
COc1ccc(/C=N/NC(=S)N[C@H]2CC3CCC2C3)cc1 (some centres not stated)	?	-6%	i	1%	8%
CCCCN(CCCC)c1ccc(Cn2ccc3ccccc32)cc1	.	.	.	27%	.
COc1ccc(-c2cc(OC(=O)c3ccc(Cl)cc3)c3c(C)oc(C)c3c(=O)c2)cc1	i	.	?	.	-1%
O=C(NCc1ccc(Cl)cc1)c1ccc2c(c1)N(Cc1ccccc1F)C(=O)c1ccccc1S2=O (configuration not stated)	i	.	28µM*	.	0%
COc1ccccc1Cc1c(-c2cccc(Cl)c2)nc2c(C)cc(Br)cn12	i	.	i	0%	20%
CCC(C)[C@@H](NC(=O)OC(C)(C)C)c1nnc(S(=O)(=O)Cc2cccc(C)c2)o1 (some centres not stated)	i	-22%	i	7%	7.9µM*
COc1ccc2nc(C)cc(Sc3nc4ccccc4s3)c2c1	i	-25%	i	13%	25µM*
CCNc1nc(NCC)n2c(SC(C)C(=O)c3ccc(C)cc3)nnc2n1 (configuration not stated)	i	1%	.	-8%	14%
COc1cccc(OC)c1-c1cc(CCCc2cc(-c3c(OC)cccc3OC)nc3ccccc23)c2ccccc2n1	.	.	.	0%	.
CCCC1CCC2(CC1)CCC2OC(=S)Nc1ccc(I)cc1 (configuration not stated)	.	.	i	.	.
N#Cc1ccc(C(C(=O)NCc2ccccc2)n2c(=O)c(-c3cc4ccccc4[nH]3)nc3ccccc32)cc1 (configuration not stated)	i	.	?	6%	?
CCn1c(SCc2ccc(F)cc2)nc2c(c1=O)SCC2	i	-1%	i	0%	18µM*
SMILES	Abeta rescue	Mito fusion yeast	FUS yeast rescue	aSyn yeast inh	TDP-43 yeast inh
COc1ccc(S[C@]2(C(=O)N3CCN(C(C)=O)CC3)CC(=O)N(C(=O)c3ccccc3)[C@@H]2c2ccc(OC)cc2)cc1	.	.	i	.	.
Cc1cc(Br)ccc1NC(=O)c1coc(=O)c2ccccc12	i	.	i	.	13%
COc1ccc(OC)c(NC(=O)CSc2c3c(nc4ccccc24)CCCC3)c1	i	.	i	.	30%
O=C1OC(Nc2ccc(F)cc2F)c2ccccc21 (configuration not stated)	i	3%	i	-5%	-4%
c1ccc(CN=C2NN=C(c3ccccc3)CS2)cc1	i	0%	i	5%	13µM*
S=C(Nc1ccccc1Cl)N(Cc1ccccc1)Cc1ccccn1	?	18µM*	i	9%	?
CCOc1ccccc1NC(=O)COn1nnc2ccc(Cl)cc21	i	11µM*	i	1%	?
COc1cccc(C(O)c2nc(-c3cc(F)cc(F)c3)cs2)c1 (configuration not stated)	?	.	i	?	16µM*
COCCN=c1scc(-c2cc(OC)c(OC)c(OC)c2)n1/N=C/c1c(C)[nH]c2ccccc12	i	?	13µM*	-18%	22µM*
CC(O)(c1cccc(F)c1)c1nc(-c2cccc(C(=O)O)c2)cs1 (configuration not stated)	i	.	i	7%	35µM*
Cc1ccc(-c2nc(CSc3nncn4c3cc3occc34)c(C)o2)cc1	i	.	i	.	-21%
Cc1cc(Br)cn2c(Cc3ccccc3)c(-c3ccco3)nc12	i	.	i	1%	11µM*
COc1ccc(-c2cc(-c3ccccc3)c(C#N)c(S(C)=O)n2)cc1 (configuration not stated)	i	-2%	i	6%	18µM*
COc1cccc(N2CCN(c3ncnc4onc(-c5ccc(Cl)cc5)c34)CC2)c1	i	.	i	.	-3%
CCOc1cccc(C(=O)Nc2ccccc2C(=O)N2CCN(C)CC2)c1	i	4%	i	-1%	0%
COc1ccc(C)cc1NC(C)C(=O)c1c[nH]c2ccccc12 (configuration not stated)	.	.	.	-5%	.
Cn1c2ccccc2c2cnn(CC(=O)N3CCN(c4cccc(C(F)(F)F)c4)CC3)c(=O)c21	i	.	i	.	28%
Cn1nccc1-c1coc2c(C(=O)NCC3CCOCC3)cccc12	i	.	i	-10%	13%
CCCOc1ccc(NC(=O)CC2C(=O)N(c3ccc(C)cc3)C(=O)N2C(C)C)cc1 (configuration not stated)	i	.	i	.	5%
Cc1cccc(C)c1Nc1n[nH]c(=S)s1	i	.	i	2%	?
CCOC(=O)C(C(=O)OCC)C(c1ccccc1)N1CCN(c2ccccc2)CC1 (configuration not stated)	i	.	i	11%	13µM*
CCc1ccc(NC(=O)Cn2c(=O)n(CCCCC(=O)NCc3ccc4c(c3)OCO4)c(=O)c3ccccc32)cc1	i	.	i	.	12%
CCCCn1cc2c(c1-c1ccccc1Br)c(=O)n(C)c(=O)n2C	i	.	i	.	0%
COc1cc2c(cc1OC)C(C)N(C(=O)c1cc3c(s1)-c1ccccc1OC3)CC2 (configuration not stated)	i	20µM*	?	?	?
C=C1CCC[C@]2(C)C[C@H]3OC(=O)C(CN4CCCCC4CO)[C@H]3CC12 (some centres not stated)	i	5%	i	-15%	13µM*
CC1(C)CC(=O)C=C(NC2=CC3OC(c4ccccc4)OCC3OC2=O)C1 (configuration not stated)	i	14%	.	13µM*	13µM*
CCCCCn1c(=O)c2ccccc2n2c(=S)[nH]nc12	i	11%	i	9%	11µM*

Compound activity: PubChem, National Center for Advancing Translational Sciences (NCATS)
